Test results taken from PubChem BioAssay (Tox21).
A number with no mark means an inactive call. Records with an inconclusive call do not appear. Where a call stands in place of a potency, no number is given. Calls of active or inactive are those of the source. Unless noted, calls follow the shape of the dose curve; as a rule, active = well fitted curve in the direction sought with a large enough effect in the repeat runs; inconclusive = weak or mixed curves; inactive = no such curve, though single readings can be large; an effect the other way counts as inactive or inconclusive.

How the values were obtained:
[1] = qHTS assay to identify small molecule antagonists of the estrogen related receptor (ERR) signaling pathway from Tox21 library - cell viability counter screen (AID 1224834); also: nearly all actives have a fitted effect of over 30% in size
How it was run: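 Seeded ERR cells were rested 6 h at 37 C/5% CO2 before compounds, positive and negative controls or DMSO were added. Incubation continued for 17.5 h, and viability was then quantified by CellTiter-Fluor fluorescence.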

[2] = target: Luciferin 4-monooxygenase (Photinus pyralis) (UniProt P08659); experiment: qHTS assay to identify small molecule inhibitors of firefly luciferase (AID 1224835); also: series mostly up to about 120 µM; nearly all actives have a fitted effect of over 25% in size
How it was run: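 Biochemical qHTS: compounds run as interplate titrations against purified firefly enzyme, with D-luciferin and ATP each at its KM concentration. Light output recorded by CCD imaging.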

[3] = qHTS assay to identify small molecule agonists of the constitutive androstane receptor (CAR) signaling pathway - cell viability counter screen (AID 1224836); also: series mostly up to about 92 µM; nearly all actives have a fitted effect of over 45% in size
How it was run: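 Viability read-out: CellTiter-Fluor fluorescence after 23 h compound exposure at 37 C/5% CO2 in double-stable HepG2-CYP2B6-hCAR cells, with PK11195 present at 0.75 uM final; compounds tested in 15-point titration.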

[4] = qHTS assay to identify small molecule antagonists of the constitutive androstane receptor (CAR) signaling pathway - cell viability counter screen (AID 1224837); also: series mostly up to about 92 µM; nearly all actives have a fitted effect of over 45% in size
How it was run: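 To flag cytotoxic false antagonists, HepG2 hCAR/CYP2B6-2.2kb cells were treated 23 hr with 15-concentration compound series and 50 nM CITCO at 37 C/5% CO2; CellTiter-Fluor fluorescence was the measured end point.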

[5] = target: Nuclear receptor subfamily 1 group I member 3 (Homo sapiens) (UniProt Q14994); experiment: qHTS assay to identify small molecule antagonists of the constitutive androstane receptor (CAR) signaling pathway (AID 1224838);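 also: HepG2 cells stably expressing hCAR with CYP2B6 luciferase reporter stimulated by CITCO; nearly all actives have a fitted effect of over 40% in size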
How it was run: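 Human hepatoma HepG2 cells expressing hCAR and a CYP2B6 promoter (2.2 kb) luciferase construct; compound titration (15 points) with 50 nM CITCO final, 24 h at 37 C/5% CO2; luminescence via ONE-Glo after 30 min at room temperature.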

[6] = target: Nuclear receptor subfamily 1 group I member 3 (Homo sapiens) (UniProt Q14994); experiment: qHTS assay to identify small molecule agonists of the constitutive androstane receptor (CAR) signaling pathway (AID 1224839); also: nearly all actives have a fitted effect of over 15% in size; also: potency is read from the fitted curve at half-maximal effect;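 as to activation: HepG2 cells stably carrying human CAR and a CYP2B6 luciferase reporter; series mostly up to about 92 µM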
How it was run: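 Luminescence read-out (ONE-Glo, 30 min, room temperature) from double-stable HepG2-CYP2B6-hCAR cells exposed 24 h to 15-point compound series in presence of 0.75 uM PK11195 final.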

[7] = qHTS assay to identify small molecule antagonists of the estrogen related receptor signaling pathway with the pleiotropic PPARgamma coactivator (PGC) from Tox21 10K library - cell viability counter screen (AID 1224840; active = well fitted cell-killing curve with a large enough effect in the repeat runs, not every such curve was filed as active; also: nearly all actives have a fitted effect of over 40% in size)
How it was run: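 Seeded PGC/ERR cells (2,000/well, 6 h, 37 C/5% CO2) get compound by pin tool; 17.5 h incubation at 37 C; CellTiter-Fluor added, 30 min, fluorescence measured.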

[8] = qHTS assay to identify small molecule antagonists of the estrogen related receptor signaling pathway with the pleiotropic PPARgamma coactivator (PGC) from Tox21 10K library (AID 1224841; call rule not given here; also: series mostly up to about 92 µM; actives are mostly falling curves and most rising ones were filed inactive; nearly all actives have a fitted effect of over 50% in size)
How it was run: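 Test chemicals dissolved in DMSO were applied to pre-incubated (6 h) PGC/ERR cells at 2,000 cells/well for an 18 h, 37 C treatment; reporter luminescence was then read using One-Glo.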

[9] = qHTS assay to identify small molecule agonists of the estrogen related receptor signaling pathway with the pleiotropic PPARgamma coactivator (PGC) from Tox21 10K library (AID 1224842); also: nearly all actives have a fitted effect of over 15% in size; also: potency is read from the fitted curve at half-maximal effect
How it was run: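 PGC/ERR reporter cell line, 2,000 cells per well, incubated 6 h at 37 C before 23 nL compound in DMSO was added. After 18 h at 37 C, One-Glo luminescence read following 30 min at room temperature.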

[10] = target: Thyrotropin receptor (Homo sapiens) (UniProt P16473); experiment: qHTS assay to identify small molecule agonists of the thyroid stimulating hormone receptor (TSHR) signaling pathway (AID 1224843; calls by dose curve; also: nearly all actives have a fitted effect of over 45% in size)
How it was run: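 Agonist-mode screen: TSHR HEK293 cells received test chemicals for half an hour at room temperature, then HTRF cAMP detection reagents for one hour prior to fluorescence measurement. Each chemical ran as a 15-concentration series, triplicated.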

[11] = qHTS assay to identify small molecule agonists of the hypoxia (HIF-1) signaling pathway - cell viability counter screen (AID 1224844; calls by dose curve; also: nearly all actives have a fitted effect of over 50% in size)
How it was run: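 HRE-bla ME-180; 0.5% dFBS; cpd 17 h, 37C, 5% CO2; CellTiter-Glo lum., 30 min RT, post-FRET read, same wells.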

[12] = qHTS assay to identify small molecule agonists of H2AX - cell viability counter screen (AID 1224847; calls by dose curve; also: top concentration of the series differs between compounds; nearly all actives have a fitted effect of over 30% in size)
How it was run: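 CHO-K1 wt, 1000 cells/well, o/n 37C; cpds 15 conc, 3 h 37C, 0.76% DMSO; CellTiter-Glo, 30 min RT, luminescence.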

[13] = qHTS assay to identify small molecule antagonists of the estrogen related receptor (ERR) signaling pathway from Tox21 library (AID 1224848); also: nearly all actives have a fitted effect of over 50% in size
How it was run: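 Quantitative high-throughput format: ERR reporter cells (2,000/well) pre-incubated 6 h, treated 18 h at 37 C with compounds in DMSO alongside positive and negative controls, then read by ONE-Glo luminescence.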

[14] = qHTS assay to identify small molecule agonists of the estrogen related receptor (ERR) signaling pathway from Tox21 library (AID 1224849; calls by dose curve; also: nearly all actives have a fitted effect of over 15% in size)
How it was run: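 Tox21 compounds tested for ERR agonism in an NTP reporter cell line: 18 h treatment at 37 C, then ONE-Glo luminescence.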

[15] = qHTS RealTime-Glo MT Cell Viability Assay in HepG2 cells - 24 hour (AID 1224867); also: nearly all actives have a fitted effect of over 50% in size
How it was run: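 Luminescence read-out: viable HepG2 cells reduce a prosubstrate to a NanoLuc substrate, giving a signal proportional to live cell number. Reads taken at 0, 8, 16, 24, 32 and 40 h of compound exposure at 37 C.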

[16] = qHTS RealTime-Glo MT Cell Viability Assay in HEK293 cells - 32 hour (AID 1224868)
How it was run: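 Nonlytic real-time viability readout: viable cells convert prosubstrate to NanoLuc substrate, giving luminescence proportional to live cell number. HEK293, 600 cells/well, compound added after 5 h, continuous culture at 37 C.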

[17] = A CellTox Green Cytotoxicity Assay to monitor cytotoxicity in HEK293 cells - 0 hour (AID 1224869); also: nearly all actives have a fitted effect of over 50% in size
How it was run: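 Tox21 screen in HEK293: membrane-impermeant cyanine dye fluoresces on binding dead-cell DNA; compound pinned 5 h post-seeding, plates held at 37 C, signal read repeatedly through 40 h.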

[18] = qHTS RealTime-Glo MT Cell Viability Assay in HepG2 cells - 40 hour (AID 1224870); also: nearly all actives have a fitted effect of over 50% in size
How it was run: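 HepG2 cells (600/well) mixed with RealTime-Glo MT reagent, settled 5 h at 37 C/5% CO2 before compound addition. Nonlytic NanoLuc luminescence from viable-cell prosubstrate reduction read repeatedly during 40 h treatment at 37 C.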

[19] = qHTS assay to identify small molecule agonists of H2AX (AID 1224845; active = well fitted activation curve with a large enough effect in the signal ratio in the repeat runs, not every such curve was filed as active; the % refers to the signal ratio)
How it was run: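 Wild-type CHO-K1 cells, plated overnight, exposed 3hr at 37C to 15 concentrations (0.76% DMSO final). Lysed, then HTRF anti-pH2AX (S139) cryptate and anti-H2AX-d2 antibodies, 24 hr room temperature; 665/620 nm emission read.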

[20] = qHTS assay to identify small molecule agonists of the hypoxia (HIF-1) signaling pathway (AID 1224846; active = well fitted activation curve with a large enough effect in the signal ratio in the repeat runs, not every such curve was filed as active; the % refers to the signal ratio)
How it was run: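 Reporter induction in HRE-bla ME-180 cells is taken as agonism: cells sit 5 hrs after plating, receive compounds or DMSO only, incubate 17 hrs at 37C under 5% CO2, and are loaded with CCF4-AM for beta-lactamase FRET measurement.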

Chain of Luciferin 4-monooxygenase (Photinus pyralis) (P08659 whole entry, looked up): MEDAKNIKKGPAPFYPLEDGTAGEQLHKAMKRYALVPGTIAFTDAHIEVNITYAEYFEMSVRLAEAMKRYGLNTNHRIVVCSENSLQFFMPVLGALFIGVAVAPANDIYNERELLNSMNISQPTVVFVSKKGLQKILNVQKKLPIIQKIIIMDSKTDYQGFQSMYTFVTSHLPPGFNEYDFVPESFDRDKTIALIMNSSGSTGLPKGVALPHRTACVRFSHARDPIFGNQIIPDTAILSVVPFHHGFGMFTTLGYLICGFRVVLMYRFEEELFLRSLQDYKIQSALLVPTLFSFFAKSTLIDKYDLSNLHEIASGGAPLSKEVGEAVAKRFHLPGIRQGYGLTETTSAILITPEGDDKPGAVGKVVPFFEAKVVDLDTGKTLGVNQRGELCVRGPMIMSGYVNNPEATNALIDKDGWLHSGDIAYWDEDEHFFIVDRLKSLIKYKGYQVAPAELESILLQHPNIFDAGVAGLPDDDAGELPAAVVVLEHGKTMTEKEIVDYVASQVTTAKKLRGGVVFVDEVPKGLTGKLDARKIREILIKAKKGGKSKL
Chain of Nuclear receptor subfamily 1 group I member 3 (Homo sapiens) (Q14994 whole entry, looked up): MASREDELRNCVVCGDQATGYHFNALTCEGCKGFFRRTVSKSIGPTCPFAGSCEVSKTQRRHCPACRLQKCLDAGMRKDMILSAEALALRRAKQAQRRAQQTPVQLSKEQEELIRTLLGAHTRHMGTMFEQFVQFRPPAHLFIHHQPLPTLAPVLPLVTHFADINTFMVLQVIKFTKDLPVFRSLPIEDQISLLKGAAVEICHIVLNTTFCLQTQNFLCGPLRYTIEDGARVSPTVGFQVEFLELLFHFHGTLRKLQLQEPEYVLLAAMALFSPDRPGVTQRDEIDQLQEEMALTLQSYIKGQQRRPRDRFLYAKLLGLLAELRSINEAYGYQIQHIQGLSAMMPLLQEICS
Chain of Thyrotropin receptor (Homo sapiens) (P16473 whole entry, looked up): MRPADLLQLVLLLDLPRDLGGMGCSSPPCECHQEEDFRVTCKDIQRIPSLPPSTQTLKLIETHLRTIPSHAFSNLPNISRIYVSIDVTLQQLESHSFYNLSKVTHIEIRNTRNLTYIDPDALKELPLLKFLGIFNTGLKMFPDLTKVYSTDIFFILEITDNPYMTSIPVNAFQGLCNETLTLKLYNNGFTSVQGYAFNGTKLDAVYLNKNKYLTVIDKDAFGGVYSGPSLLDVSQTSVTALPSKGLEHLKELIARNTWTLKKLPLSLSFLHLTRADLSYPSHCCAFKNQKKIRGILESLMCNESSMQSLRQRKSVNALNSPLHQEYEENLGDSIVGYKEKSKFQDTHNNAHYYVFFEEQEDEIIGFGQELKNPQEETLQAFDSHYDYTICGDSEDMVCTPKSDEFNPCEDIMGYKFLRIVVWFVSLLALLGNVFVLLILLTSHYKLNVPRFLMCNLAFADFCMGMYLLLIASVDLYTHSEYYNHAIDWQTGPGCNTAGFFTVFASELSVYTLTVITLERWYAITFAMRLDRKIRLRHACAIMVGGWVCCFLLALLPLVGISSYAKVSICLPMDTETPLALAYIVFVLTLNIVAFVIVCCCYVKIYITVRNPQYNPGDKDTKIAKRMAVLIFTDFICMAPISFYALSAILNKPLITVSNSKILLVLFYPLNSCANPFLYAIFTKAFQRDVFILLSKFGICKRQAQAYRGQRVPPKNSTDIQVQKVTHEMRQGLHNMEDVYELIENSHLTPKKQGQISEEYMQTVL

SMILES	Potency [1]	Potency [2]	outcome [3]	outcome [4]	Potency [5]	Potency [6]	outcome [7]	Potency [8]	Potency [9]	Potency [10]	Potency [11]	outcome [12]	Potency [13]	outcome [14]	outcome [15]	Potency [16]	outcome [17]	Potency [18]	Potency [19]	outcome [20]
CO/N=C(\C(=O)N[C@@H]1C(=O)N2C(C(=O)O)=C(CSc3nc(=O)c(O)nn3C)CS[C@H]12)c1csc(N)n1	inactive	inactive	inactive	inactive	inactive	inactive	inactive	inactive	inactive	inactive	inactive	inactive	inactive	inactive	inactive	inactive	inactive	inactive	–	–
Clc1cc(Cl)cc(Cl)c1	inactive	inactive	inactive	inactive	inactive	inactive	inactive	inactive	inactive	inactive	inactive	inactive	inactive	inactive	–	inactive	–	inactive	inactive	inactive
CCCCCCCCN1CCCC1=O	inactive	inactive	inactive	inactive	inactive	30.6 µM (active)	inactive	inactive	inactive	–	inactive	–	inactive	inactive	inactive	inactive	–	inactive	inactive	inactive
O=C(CO)[C@@H](O)[C@H](O)[C@@H](O)CO	inactive	inactive	inactive	inactive	inactive	inactive	inactive	inactive	inactive	inactive	inactive	inactive	inactive	inactive	inactive	inactive	inactive	inactive	–	inactive
C[N+]12CCC(CC1)C(OC(=O)C(O)(c1ccccc1)c1ccccc1)C2 (stereo unspecified)	inactive	inactive	inactive	inactive	inactive	inactive	inactive	–	inactive	inactive	–	inactive	inactive	inactive	inactive	inactive	inactive	inactive	–	–
O=S(=O)(O)c1cccc2c(S(=O)(=O)O)cccc12	inactive	inactive	inactive	inactive	inactive	inactive	inactive	inactive	inactive	inactive	inactive	inactive	inactive	inactive	inactive	–	inactive	inactive	inactive	inactive
CC1(C)OC[C@@H](COC(=O)CCc2ccc(OC[C@@H](O)CNCCNC(=O)N3CCOCC3)cc2)O1	inactive	inactive	inactive	inactive	inactive	inactive	inactive	inactive	inactive	inactive	inactive	inactive	inactive	inactive	inactive	inactive	inactive	inactive	inactive	inactive
O=C(CO)[C@@H](O)[C@H](O)[C@H](O)CO	inactive	inactive	inactive	inactive	inactive	inactive	inactive	inactive	0.0017 µM (active)	inactive	inactive	inactive	inactive	inactive	inactive	inactive	inactive	inactive	–	inactive
O=Cc1cccc(Br)c1	inactive	inactive	inactive	inactive	inactive	inactive	inactive	inactive	inactive	inactive	inactive	inactive	inactive	inactive	inactive	inactive	inactive	inactive	inactive	inactive
COc1ccccc1OCC1CNC(=O)O1 (stereo unspecified)	inactive	inactive	inactive	inactive	inactive	inactive	inactive	–	inactive	inactive	inactive	inactive	inactive	inactive	inactive	inactive	inactive	inactive	inactive	inactive
Nc1c2c(nc3c1CCC3)CCCC2	inactive	inactive	inactive	inactive	inactive	inactive	inactive	inactive	inactive	–	inactive	inactive	inactive	inactive	–	inactive	inactive	inactive	inactive	inactive
Cc1onc(-c2c(Cl)cccc2Cl)c1C(=O)Cl	inactive	inactive	inactive	inactive	inactive	inactive	inactive	–	–	inactive	inactive	inactive	–	–	inactive	inactive	inactive	inactive	–	inactive
CCCc1nn(C)c2c(=O)[nH]c(-c3cc(S(=O)(=O)N4CCN(C)CC4)ccc3OCC)nc12	inactive	inactive	inactive	inactive	inactive	inactive	inactive	–	–	inactive	inactive	inactive	–	–	inactive	–	inactive	inactive	–	inactive
NC(CCC(=O)O)C(=O)O (stereo unspecified)	inactive	inactive	inactive	inactive	inactive	inactive	inactive	–	–	inactive	inactive	inactive	–	–	inactive	inactive	–	inactive	–	inactive
